# HT1080 IDH1KD tx – kills HT-1080 cells with IDH1 knockdown. actives 2% (n = 360,000). HT-1080 IDH1 knockdown viability, ATP luminescence, 48 h. Potency, µM (highest dose often 46.1 µM), without a hit: at the top dose activity, negative = toxicity, usual class: cytotoxic. AID 686971;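 also: 0% = DMSO wells and -100% = cell-free medium wells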
#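 IDH1KD HT-1080 cells, 750/well, RPMI + 5% FBS; compound pinned after 2 h settling; 48 h, 37 °C; CellTiter-Glo luminescence; % activity normalised to DMSO and no-cell wells; curves fitted, classed by r2 and efficacy.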
# KB-3-1 tox – kills parental KB-3-1 adenocarcinoma cells; actives 1.4% (n = 400,000); KB-3-1 viability, CellTiter-Glo ATP luminescence, 72 h; Potency, µM (series often up to 46.1 µM), hits mostly cytotoxic; AID 1347075; also: % is scaled to controls: 0 for no effect and ±100 for the full control effect; nearly all actives have a fitted effect of over 60% in size
#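 Cytotoxicity in the drug-sensitive parental line KB-3-1 was scored as loss of CellTiter-Glo luminescence following 72 h incubation with compound. Values come from curve fitting of normalized concentration-response data.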
# KB-V1 MDR tox – KB-V1 MDR subline cytotoxicity; KB-V1 MDR cells viability, CellTiter-Glo, 72 h; actives 3.4% (n = 400,000); Potency, µM (highest dose often 46.1 µM), hits mostly cytotoxic; also: % is scaled to controls: 0 for no effect and ±100 for the full control effect; nearly all actives have a fitted effect of over 60% in size
#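 Drug-selected KB-V1 cells, grown in DMEM lacking phenol red with 10% FBS, receive compound titrations; after three days at 37 degrees C, surviving cell ATP is quantified by CellTiter-Glo luminescence and responses normalized and curve-fitted.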
# HT1080-NT tox – kills 2HG-producing HT-1080-NT fibrosarcoma cells. HT-1080-NT fibrosarcoma viability, CellTiter-Glo ATP luminescence, 48 h. Potency, µM (highest dose often 46.1 µM), for inactives: at the highest dose activity, negative = less viability, most hits filed as cytotoxic. actives 1.6% (n = 360,000);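 also: NT is the 2HG producing partner of a matched IDH1 knockdown line; 0% = DMSO-treated cells and -100% = media-only wells without cells; nearly all actives have a fitted effect of over 55% in size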
#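 A 48-hour cytotoxicity screen used HT-1080-NT cells plated 2 hours before compound delivery. ATP-based CellTiter-Glo luminescence measured viability, normalized to DMSO and no-cell controls.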
# ATXN2 expr inh – reduces ATXN2 reporter expression in HEK-293 cells | HEK-293 ATXN2-luciferase reporter, luminescence, 24 h | Potency, µM (highest dose often 57 µM), inactives show top-dose activity change, negative = inhibition, actives largely listed as inhibitors | actives 0.72% (n = 360,000) | AID 1745845; also: % is scaled to controls: 0 for no effect and ±100 for the full control effect; nearly all actives have a fitted effect of over 55% in size
#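 ATXN2-luciferase reporter cells (luciferase flanked by upstream and downstream ATXN2 gene portions) were treated 24 h at 37 °C with compounds at up to 57 uM. SteadyGlo luminescence gave expression; GF-AFC fluorescence gave viability.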
# ATXN viability – viability counter-screen for ATXN expression inhibitors; S2 cells (HEK-293 line with an ATXN2-luciferase reporter) viability, CellTiter-Fluor protease fluorescence, 24 h; actives 0.49% (n = 400,000); Potency, µM (series often up to 56.7 µM), usual class: cytotoxic; also: nearly all actives have a fitted effect of over 40% in size
# An asterisk follows results filed as active; i = inactive; ? = inconclusive; / = not tested or not shown; ! = not confirmed by another sample; [ ] = another dose, or the depositor's remark. Hits are enriched below; roughly 6.2% of the tested compounds scored in any of these assays. Calls follow the shape of the dose curve; as a rule, active = well fitted curve in the direction sought with a large enough effect; inconclusive = small, poorly fitted or top-dose-only effect, or another doubt; inactive = no such curve, though single readings can be large; an effect the other way counts as inactive or inconclusive. Potency is read from the fitted curve at half-maximal effect.
SMILES,HT1080 IDH1KD tx,KB-3-1 tox,KB-V1 MDR tox,HT1080-NT tox,ATXN2 expr inh,ATXN viability
COc1[nH]c(/N=C/c2ccco2)c(C#N)c1C#N,/,?,i,/,/,/
O=c1[nH]c(Nc2ccccc2)cc2cc(Br)ccc12,-23%,i,?,-12%,-32%,i
Cc1cccc(C)c1OCCn1c(C2CC(=O)N(Cc3ccc(F)cc3)C2)nc2ccccc21 (centres undefined),/,i,i,/,?,/
COc1cccc(C(=O)Nn2c(-c3cccs3)nc3ccccc3c2=O)c1OC,-3%,i,?,0%,-20%[11.3 µM],i
CC(=O)NC1=NN(C(C)=O)C(C)(c2ccccc2)S1 (centres undefined),7.1µM*,8.2µM*,7.3µM*,2µM*,-18%,i
Cc1ccc(Nc2nnc(SCC(=O)Nc3ccccc3[N+](=O)[O-])s2)cc1,-4%,i,?,-2%,-3%,i
CCOC(=O)C1=C(C)N(C)C(C)=C(C(=O)OCC)C1c1ccc(Cl)cc1,23µM*,i,?,?,-16%,i
CCOC(=O)N1CCc2c(sc(NCc3sccc3C)c2C(=O)Nc2ccc(OC)cc2OC)C1,/,i,i,/,14µM*,i
Oc1c(C(c2cccc(Cl)c2)N2CCOCC2)sc2nc(-c3ccco3)nn12 (centres undefined),/,i,i,/,-9%,i
Nn1c(Cc2cccc3ccccc23)nnc1SCc1ccccc1,3%,i,16µM*,6%,2%,i
CCOc1ccccc1N1CCN(Cc2ccc(OC)c(OC)c2OC)CC1,-28%,i,18µM*,-3%,-22%,i
O=C(CN1CCN(S(=O)(=O)c2cc(Cl)ccc2Cl)CC1)Nc1cccc(F)c1,/,i,i,/,-3%,i
CC(C)C[C@@H](CN1CCC[C@@H]1CN1C(=S)NC[C@@H]1Cc1ccc(O)cc1)N1C[C@H](Cc2ccc(O)cc2)N(CCc2ccccc2)C1=S,?,i,?,26µM*,-23%,28µM*
COc1ccc(C(=O)c2ccc(OC)cc2OC)cc1,12µM*,15µM*,?,23µM*,36%,i
Cc1c(Cl)ccc2c1NC(=O)[C@]21N[C@@H](Cc2ccccc2)[C@H]2C(=O)N(c3ccc(F)cc3)C(=O)[C@H]21,?,?,9.2µM*,-22%,-16%,?
CC(=O)C(Cl)C(=O)Nc1ccccc1 (centres undefined),?,21µM*,i,?,3%[11.3 µM],?
Cc1ccc(NS(=O)(=O)c2cc3c(cc2F)NC(=O)CC3)cc1Cl,/,?,i,/,/,/
Cc1ccc2cc(CN(Cc3ccc4c(c3)OCO4)Cc3nnnn3Cc3ccco3)c(=O)[nH]c2c1,-4%,?,i,-1%,0%,?
CC(=O)Nc1ccc(S(=O)(=O)Nc2nc3ccccc3nc2N2CCc3ccccc3C2)cc1,1%,i,9.2µM*,3%,31%,?
Brc1cc(Br)c2ncnc(N3CCCCC3)c2c1,?,8.2µM*,?,9.2µM*,-23%,i
OC(c1cccc(Cl)c1)c1nc(-c2ccc(F)c(Cl)c2)cs1 (centres undefined),?,i,i,?,7%,i
COc1ccc(Nc2c3c(nc4ccccc24)CCC3)c(OC)c1,16µM*,21µM*,4.1µM*,18µM*,-33%,i
CC(C)Nc1ccccc1,9%,i,i,17%,-2%,i
CCC(c1nnnn1-c1ccc2c(c1)OCCO2)N1CCN(C/C=C/c2ccccc2)CC1 (centres undefined),-23%,i,8.2µM*,-21%,-11%,?
O=C(CN(C(=O)c1csnn1)c1ccccc1C(F)(F)F)NCc1ccccc1,1%,i,i,0%,-10%,i
SMILES,HT1080 IDH1KD tx,KB-3-1 tox,KB-V1 MDR tox,HT1080-NT tox,ATXN2 expr inh,ATXN viability
CCC(=O)NC(=S)Nc1ccc(N2CCOCC2)cc1,18%,i,i,12%,38%,i
O=C(Cn1cc(S(=O)(=O)c2ccc(Cl)cc2)c(=O)c2ccccc21)Nc1ccc2c(c1)OCO2,/,i,i,/,-24%,?
Cc1ccc(C(=O)NC(=S)N2CC(C)OC(C)C2)cc1[N+](=O)[O-] (centres undefined),2.8µM*,i,?,3.5µM*,-1%,i
CCC(=O)c1cn(CC(=O)Nc2cccc(OC)c2)c2ccccc12,15%,i,i,-2%,1%,i
N#Cc1c(Cl)cccc1N1CCSCC1,-1%,?,23µM*,8%,16%,i
CCOc1ccc(C(=S)NC2CCCCC2)cc1OC,0%,i,16µM*,4%,13%,i
Cn1cc([N+](=O)[O-])c(C(=O)Nc2ccc(-c3nc4ccccc4o3)cc2)n1,?,18µM*,12µM*,?,/,i
COC(=O)c1c(NC(=O)c2nn(C)cc2Cl)sc2c1CCCC2,7%,i,5.8µM*,8%,-13%,i
C=CCn1c(SCC(=O)N(CC)C2CCS(=O)(=O)C2)nc2scc(-c3ccccc3)c2c1=O (centres undefined),6%,i,10µM*,2%,-11%,i
Cc1cccc(CNC(=O)c2ccc3nc(-c4ccccc4)c(-c4ccccc4)nc3c2)c1,/,i,i,/,/,/
CCN(CC)S(=O)(=O)c1cc(NC(=O)CCCOc2ccc(C(C)=O)cc2)ccc1C,-16%,?,2.9µM*,-8%,-23%,i
Cc1ccnc(NC(=O)CCCOc2cc(=O)n(C)c3ccccc23)c1,?,3.7µM*!,8.2µM*!,?,1.3µM*!,i
COC(=O)[C@@H]1CCCN1Cc1ccc2c(c1)CN(Cc1cccn1-c1ccc(Cl)cn1)CCO2,/,/,/,/,/,i
O=C(NCCc1ccccc1)C(c1cccs1)N(C(=O)c1csnn1)C1CC1 (centres undefined),-4%,i,i,1%,13%,i
CC(C)CC(NC(=O)C1CCC(C)CC1)C(=O)NCc1cccnc1 (centres undefined),0%,i,18µM*,4%,-3%,i
Cc1ccc(OCC(=O)N2CCN(c3nnc(-c4ccc(C)cc4)c4ccccc34)CC2)cc1,?,16µM*,2.6µM*,14µM*,28µM*,?
C(=N\Nc1nncc2ccccc12)/c1ccccn1,5.2µM*,?,i,?,?,?
COc1cc(/C=C(\C#N)c2nc3ccc(C)cc3[nH]2)c([N+](=O)[O-])cc1OC,?,i,i,-19%,-3%,i
COc1ccc(N(CC(=O)Nc2cccc(C(=O)O)c2)S(=O)(=O)c2c(C)noc2C)cc1,1%,i,i,-2%,4%,i
